# Screening data from PubChem BioAssay.
# MazEF act = increases E. coli MazEF RNase cleavage of RNA | 350,000 tested, 0.32% active | FAM/BHQ RNA-DNA oligo cleavage fluorescence, 5 h | P0AE70 | activation, % at 20 µM | AID 504720; in the data active = activation above about 50%
# Target sequence (P0AE70 whole entry, looked up): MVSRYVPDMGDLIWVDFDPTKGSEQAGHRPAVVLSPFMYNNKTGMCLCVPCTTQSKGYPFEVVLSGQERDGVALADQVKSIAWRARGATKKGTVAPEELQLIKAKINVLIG
# CCHF vOTU inh = blocks the CCHF virus ovarian tumor domain protease | 370,000 tested, 0.55% active | CCHFV vOTU protease, Pep-AMC fluorescence | inhibition, % at 11.5 µM
# GDH-TPI counter-1 = inhibits GDH-TPI coupling enzymes, artifact for Mtb FBA screen | AID 588335 | GDH-TPI coupled enzyme counterscreen, NADH absorbance | 360,000 tested, 1.2% active | inhibition, % at 4.8 µM
# Mtb betalactam = beta-lactam sensitization of Mtb H37Rv | M. tuberculosis H37Rv growth with meropenem, percent inhibition | inhibition, % at 25 µM | 330,000 tested, 0.27% active; call rule not given here;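 also: growth measured after seven days incubation then overnight dye step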
# Mtb FBA inh = inhibitors of M. tuberculosis fructose-bisphosphate aldolase | P9WQA3 | purified M. tuberculosis FBA, fluorescence read-out | inhibition, % at 1 µM | 360,000 tested, 2.3% active | AID 588726; in the data active = inhibition above about 27%
# Target sequence (P9WQA3 whole entry, looked up): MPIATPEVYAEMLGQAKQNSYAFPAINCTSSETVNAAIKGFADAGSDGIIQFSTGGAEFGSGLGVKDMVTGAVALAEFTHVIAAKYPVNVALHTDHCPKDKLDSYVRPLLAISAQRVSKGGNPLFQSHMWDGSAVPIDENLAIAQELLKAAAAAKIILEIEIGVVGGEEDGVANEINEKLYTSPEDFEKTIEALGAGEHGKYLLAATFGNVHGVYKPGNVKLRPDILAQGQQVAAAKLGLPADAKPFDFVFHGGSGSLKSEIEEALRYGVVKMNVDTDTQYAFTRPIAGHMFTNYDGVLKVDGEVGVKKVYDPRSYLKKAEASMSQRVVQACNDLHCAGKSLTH
# Mtb FBA confirm = confirmation of M. tuberculosis fructose-bisphosphate aldolase inhibitors. shares compounds with Mtb FBA inh. purified M. tuberculosis FBA, fluorescence read-out. inhibition, % at 1 µM. 5,600 tested, 78% active; in the data active = inhibition above about 27%
# GDH-TPI counter-2 = GDH-TPI inhibition counter-screen for FBA inhibitors. 5,600 tested, 81% active. GDH-TPI coupled enzyme counterscreen, fluorescence. shares compounds with Mtb FBA inh. inhibition, % at 1 µM; in the data active = inhibition above about 10%
# GDH-TPI DR = counter-screen for M. tuberculosis FBA inhibitors: GDH-TPI dose response; shares compounds with Mtb FBA inh; GDH-TPI coupled enzyme assay, fluorescence, artifact counterscreen; IC50, µM; 170 tested, 79% active; AID 652145; call rule not given here
# Numbers stand for hits; i = inactive; nt = no result shown; + = active, no number. A selection: hits, their analogues and other compounds. The true share with any hit is near 4%. Rule as the data show it, unless noted: active = inhibition above about 30%; inactive = the rest.
SMILES,MazEF act,CCHF vOTU inh,GDH-TPI counter-1,Mtb betalactam,Mtb FBA inh,Mtb FBA confirm,GDH-TPI counter-2,others
O=S1(=O)c2ccc(N3CCSCC3)cc2Oc2ccccc2CN1Cc1cn(Cc2ccc(Cl)cc2)nn1,nt,i,nt,nt,nt,nt,nt,
CCOc1ccc(S(=O)(=O)NCCc2cn3ccccc3n2)cc1,i,i,i,i,i,nt,nt,
C=CCNC(=O)c1cc(-c2ccncc2)nc2c(C)cc(C)cc12,i,i,i,i,60,152,130,
O=C(O)C1CCCCC1C(=O)NCc1ccc2c(c1)OCO2 (stereo not given),i,i,i,i,90,+,162,
COc1cccc(C(=O)NCCNc2nc3cc(C)cc(C)c3cc2C#N)c1,nt,i,nt,nt,nt,nt,nt,
COc1ccc(C(O)c2ncc(-c3ccc4ccccc4c3)[nH]2)cc1 (stereo not given),nt,i,i,nt,31.7,+,+,
CCOC(=O)c1cnc2c(-c3ccc(F)cc3)cnn2c1C(F)(F)F,i,nt,i,nt,74,i,i,
OC[C@@H]1[C@@H](c2ccc(Cl)cc2)C(c2cccc(Cl)c2)=NN1c1ccccc1,i,i,i,nt,63,158,102,
C[C@@H]1ON(C)[C@H]2C[C@H]3c4[nH]c5c(-c6cc(Cl)cc(Cl)c6)cccc5c4CCN3C(=O)[C@@H]12,nt,i,nt,nt,nt,nt,nt,
CCCCn1c(=O)nc2n(-c3ccccc3)c3ccccc3cc-2c1=O,i,i,i,i,45.6,122.5,98.0,
COC(=O)c1cc(=O)c2cccc(OC)c2[nH]1,i,i,i,i,43,+,+,
CCCCCN1CCCCC(NC(=O)Cc2ccccc2)C1=O (stereo not given),nt,i,nt,nt,nt,nt,nt,
Cc1cc(OCC(=O)NC(C)C)cc(C)c1Cl,i,i,i,i,i,nt,nt,
COc1ccccc1N1C(=O)c2ccccc2NC1c1ccc(O)cc1 (stereo not given),i,i,i,i,41.9,52.1,44.8,
CCc1cc(=O)n2c([nH]c3ccccc32)c1C#N,i,i,i,i,66,60,50,
OCc1ccc2c(c1)c(-c1ccc3c(c1)OCCO3)c(-c1ccccc1)n2-c1ccccc1,i,i,i,i,62,i,i,GDH-TPI DR=1.4
COc1cccc(NC(=O)c2ccc3c(c2)N(C)CCS3)c1,i,i,i,i,i,nt,nt,
CC(=O)N1CCc2cc(S(=O)(=O)NCCC(=O)NCc3ccccc3)ccc21,nt,i,nt,nt,nt,nt,nt,
CC(C)[C@H](NS(=O)(=O)c1ccc(F)cc1F)C(=O)N1CCC[C@H]1C(=O)NCCc1ccccc1Cl,nt,i,nt,nt,nt,nt,nt,
O=C(CCc1ccccc1)NNC(=O)Nc1cccc(Cl)c1,i,i,i,i,i,nt,nt,
C=CCOc1cccc(/C=C\c2nc(O)c([N+](=O)[O-])c(=O)[nH]2)c1,i,i,i,i,i,nt,nt,
CCn1c(-c2cc(-c3ccc(OC(C)C)cc3)nc3ccccc23)n[nH]c1=S,i,nt,i,i,82.7,i,i,
COc1ccc2c(c1)cc(C(=O)N[C@H](C(=O)N1CCC[C@H]1C(=O)O)C(C)C)n2C,i,i,i,i,106,159,113,
O=C(NCc1ccc2c(c1)OCO2)C1CCCCC1,i,i,i,i,i,nt,nt,
CCOC(=O)c1[nH]c2cc3c(cc2c1NC(=O)CN1CCCC1)OCO3,i,i,i,i,72.7,76.3,49.2,
SMILES,MazEF act,CCHF vOTU inh,GDH-TPI counter-1,Mtb betalactam,Mtb FBA inh,Mtb FBA confirm,GDH-TPI counter-2,others
CCCCn1c(N)c(N(CC(C)C)C(=O)c2cc(S(=O)(=O)N3CCCCC3)ccc2C)c(=O)[nH]c1=O,i,i,i,i,i,nt,nt,
CC1=CC(=O)Nc2ncccc2O1,i,i,i,nt,60.8,83.8,75.9,
CC(C)CN1C(=O)[C@@]2(CC(=O)N(C)C2c2ccccc2)c2cc(-n3cc(C(C)(C)O)nn3)ccc21 (stereo not given in full),nt,i,nt,nt,nt,nt,nt,
Cc1ccccc1Cn1cc(COC(=O)N(C)Cc2ccccc2)nn1,nt,i,nt,nt,nt,nt,nt,
OC[C@@H]1[C@@H](c2ccc(F)cc2)C(c2cccc(Cl)c2)=NN1c1ccccc1,i,i,i,nt,42,41,36,
CCc1nnn2c1Cn1c3ccccc3c(=O)n1[C@@H](C)C2,nt,i,nt,nt,nt,nt,nt,
CCc1nnc(NC(=O)c2sc3nc4c(cc3c2N)CCCCCC4)s1,i,i,i,i,61,i,i,
COc1ccc(C(=O)/C=C(\Nc2ccc(F)cc2)c2ccc(OC)cc2OC)c(OC)c1,nt,i,nt,nt,nt,nt,nt,
N#Cc1nc(-c2ccco2)oc1N1CCN(C(c2ccccc2)c2ccccc2)CC1,i,i,i,i,i,nt,nt,
C#CCn1c(O)c(N=NC(=O)CNC(=O)/C=C/c2ccccc2)c2ccccc21,i,i,i,i,i,nt,nt,
FC(F)(F)c1ccccc1CN1CCCc2nc(-c3ccc(Br)cc3)ccc21,nt,i,nt,nt,nt,nt,nt,
O=C(COC(=O)c1ccc(Sc2ncn[nH]2)c([N+](=O)[O-])c1)Nc1cccc(Cl)c1F,nt,i,nt,nt,nt,nt,nt,
O=C(Nc1ccc(F)cc1Cl)C1CCCN1S(=O)(=O)c1cccc2cccnc12 (stereo not given),nt,i,nt,nt,nt,nt,nt,
O=C(CN1C(=O)C2CCCCN2C(=O)c2ccccc21)N1CCCC1 (stereo not given),nt,i,nt,nt,nt,nt,nt,
O=C(NCCCN1CCOCC1)c1cc2c(=O)[nH]c3ccccc3c2s1,i,i,i,i,88.4,35.9,24.0,
N#Cc1cc(-c2cccc(Cl)c2)c[nH]c1=O,i,i,i,i,46,i,i,GDH-TPI DR=4.1
Cc1nnc(SCC(=O)NC(C)(C)C)n1NCc1ccc(N(C)C)cc1,i,i,i,i,44.0,60.2,53.8,
Cc1ccc(OCC(=O)Nc2ccc(O)c(C(=O)O)c2)cc1C,i,i,i,i,71.5,+,+,
Cc1cc(OC(C)C(=O)NCCCN2CCOCC2)c2c(C)cc(=O)oc2c1 (stereo not given),i,i,i,i,56,i,i,GDH-TPI DR=2.7
COc1ccc2c(c1)c(=O)oc1c(C)c(OCc3ccc(C(=O)O)cc3)ccc12,i,nt,i,i,i,nt,nt,
CC(C)CCNC(=O)c1cc2c(=O)[nH]c3ccccc3c2s1,i,i,i,i,i,nt,nt,
O=C(CSc1nnc(-c2cccnc2)n1Cc1ccco1)Nc1ccc(Cl)c(Cl)c1,nt,i,nt,nt,nt,nt,nt,
CCCCCCn1c(-c2cccs2)n[nH]c1=S,i,i,183,i,48,i,i,
COc1ccc2nc(N/C(N)=N/S(C)(=O)=O)nc(C)c2c1,i,i,i,i,53,+,+,
